Sfp inh = qHTS Assay for Inhibitors of Bacillus subtilis Sfp phosphopantetheinyl transferase (PPTase); 4'-phosphopantetheinyl transferase ffp (Bacillus subtilis), Q9F4F7; Biochemical Sfp PPTase activity, qHTS; Potency, µM, for inactives: largest response in the series, negative = inhibition, hits mostly inhibitors; 310,000 compounds, 3.5% hits; AID 1490, 2009;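 note: the enzyme is Sfp with the accession as filed and its product quenches rhodamine fluorescence; 0% = enzyme reaction without inhibitor and -100% = no enzyme wells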
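Fluorescence-quenching assay with 15 nM Sfp, 5 uM rhodamine-CoA and 12.5 uM BHQ-2-labelled ybbR peptide in pH 7.6 Hepes/MgCl2 buffer. Enzyme was pre-incubated with compound for 15 min at room temperature. Rate was taken from the 30-min fluorescence change (525/598 nm).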
RORg inh = qHTS for inhibitors of ROR gamma transcriptional activity; Drosophila S2 Gal4-RORgamma UAS-luciferase reporter, 20 h; Potency, µM (titrated, usually from 53.6 µM), without a hit: at the top dose activity change, negative = inhibition, usual class: inhibitors; 310,000 compounds, 5.4% hits; AID 2551, 2010; note: nearly all actives have a fitted effect of over 60% in size
Target sequence (P51450 whole entry, looked up, the tested form may be a part): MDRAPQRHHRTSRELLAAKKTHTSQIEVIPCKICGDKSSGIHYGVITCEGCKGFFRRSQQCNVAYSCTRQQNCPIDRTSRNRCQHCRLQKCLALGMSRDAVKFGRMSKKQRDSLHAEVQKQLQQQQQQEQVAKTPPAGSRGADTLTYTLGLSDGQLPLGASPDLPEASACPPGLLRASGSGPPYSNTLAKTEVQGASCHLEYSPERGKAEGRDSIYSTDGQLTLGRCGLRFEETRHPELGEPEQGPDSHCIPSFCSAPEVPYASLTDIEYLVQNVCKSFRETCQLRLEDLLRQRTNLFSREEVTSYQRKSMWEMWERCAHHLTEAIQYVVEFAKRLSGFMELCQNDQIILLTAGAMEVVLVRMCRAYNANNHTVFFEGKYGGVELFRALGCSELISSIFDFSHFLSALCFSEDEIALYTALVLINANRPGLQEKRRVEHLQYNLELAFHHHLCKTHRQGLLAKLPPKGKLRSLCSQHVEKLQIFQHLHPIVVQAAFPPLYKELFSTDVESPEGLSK
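ROR gamma transcriptional activity was tracked as Gal4-UAS luciferase output in stably transfected Drosophila Schneider cells, with compound added 1 hr before 700 uM copper sulfate induction and a 20 hr ambient-temperature incubation.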
ALDH1A1 inh = qHTS Assay for Inhibitors of Aldehyde Dehydrogenase 1 (ALDH1A1); Aldehyde dehydrogenase 1A1 (Homo sapiens), P00352; Purified ALDH1A1, NADH fluorescence, propionaldehyde substrate; Potency, µM (series often up to 75.3 µM), without a hit: top-dose activity, negative = inhibition, usual class: inhibitors; 220,000 compounds, 7.3% hits; AID 1030, 2008; active = well fitted inhibition curve with a large enough effect, not every such curve was filed as active; inconclusive = small, poorly fitted or top-dose-only effect, or another doubt; inactive = no such curve, though single readings can be large or run the other way;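 note: plate controls were no enzyme wells and a reference inhibitor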
PLK1 PBD block = qHTS for Inhibitors of PLK1-PDB (polo-like kinase 1 - polo-box domain): Primary Screen; Serine/threonine-protein kinase PLK1 (Homo sapiens), P53350; Plk1 PBD binding of FITC phosphopeptide, fluorescence polarization; Potency, µM, for inactives: max response, negative = inhibition, actives largely listed as inhibitors; 360,000 compounds, 2.8% hits; AID 720504, 2013; note: series mostly up to about 57 µM; nearly all actives have a fitted effect of over 65% in size
VP16 counter = VP16 counterscreen qHTS for inhibitors of ROR gamma transcriptional activity; 310,000 compounds, 3.5% hits; AID 2546, 2010; Drosophila S2 Gal4-VP16 UAS-luciferase, luminescence, 20 h; Potency, µM (titrated, usually from 53.6 µM), for the others: top-dose activity, negative = inhibition, actives largely listed as inhibitors;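 note: Gal4-VP16 expression switched on by copper sulfate through the metallothionein promoter; nearly all actives have a fitted effect of over 50% in size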
Numbers without * were called inactive; ? = inconclusive; . = no result shown; [ ] = another dose, or the depositor's remark. Hits are enriched below; roughly 12% of the tested compounds scored in any of these assays. Unless noted, calls come from the whole dose curve; as a rule, active = well fitted curve in the direction sought with a large enough effect; inconclusive = small, poorly fitted or top-dose-only effect, or another doubt; inactive = no such curve, though single readings can be large; an effect the other way counts as inactive or inconclusive. Unless noted, % is set by controls: 0 for no effect and ±100 for the full control effect; potency is the fitted concentration of half-maximal effect.

SMILES	Sfp inh	RORg inh	ALDH1A1 inh	PLK1 PBD block	VP16 counter
CSCC[C@H](NC(=O)OC(C)(C)C)C(=O)N1CCC(C(=O)N[C@@H](C)C(=O)NC(C)c2ccccc2)CC1 (some centres not stated)	16%	-14%	.	4%	5%
CCCC=O	.	13%	3.5µM*	.	-9%
O=c1c2ccccc2sc2nc(C3CCCCC3)n(Cc3ccco3)c(=O)c12	-2%	-26%	1.4µM*	?	-17%
COc1ccc(C(=O)C[n+]2ccccc2C)cc1	-14%	22%	-6%	6µM*	-10%
CC(C)c1[nH]nc2c1C(c1cccnc1)C(C#N)=C(N)O2 (configuration not stated)	17%	34%	8.9µM*	-8%	4%
CCOC(=O)c1sc(NC(=O)OC)c(C(=O)OC)c1C	-9%	-17%	2%	0%	-8%
COC(=O)c1sc(=S)n(-c2ccccc2OC)c1N	12%	23%	7%	-2%	-9%
CCOc1ccc(C(=S)N2CCCC2)cc1	3%	-21%	?	-4%	15%
COc1cc(C(=O)Nc2ccc(S(=O)(=O)N3CCCCC3C)cc2)cc(OC)c1OC (configuration not stated)	3%	-18%	?	1%	16%
Cc1cc(Oc2ccc(OCC(N)=O)nn2)nc(Cl)n1	12%	-7%	2%	-15%	9%
CCc1nnc(N/N=C/c2ccccc2F)n1N	50µM*	11µM*	-9%	-1%	-2%
CCN1C(=O)[C@H]2[C@@H](c3ccc(C)cc3)N3C(=O)N(c4ccccc4)C(=O)[C@@]3(C)[C@H]2C1=O	14%	-1%	.	-17%	4%
O=C1CC(N2CCN(Cc3ccccc3)CC2)C(=O)N1c1ccccc1 (configuration not stated)	15%	-18%	-14%	-3%	13%
Cc1ccn2cc(-c3cccc([N+](=O)[O-])c3)nc2c1	-5%	10µM*	?	-10%	?
CSCCC(C(=O)NCc1ccccc1)n1c(C2CCN(C(C)=O)CC2)nc2ccccc21 (configuration not stated)	.	.	.	-1%	.
Nc1cc(S(N)(=O)=O)ccc1SSc1ccc(S(N)(=O)=O)cc1N	.	.	2µM*	.	.
CCCC(NC(=S)NCC1CCCO1)C12CC3CC(CC(C3)C1)C2 (configuration not stated)	2%	0.45µM*	?	-11%	3.2µM*
COc1ccc(C2C3=C(Nc4ncnn42)c2ccccc2CCC3)cc1 (configuration not stated)	4%	-30%	?	-1%	-3%
CCOC(=O)[C@]12CCC=C1N(Cc1cccc3ccccc13)C(=O)[C@H](CC(=O)N1CCCC1)C2	.	.	.	-8%	.
CN(Cc1ccccc1)Cc1nc2c(c(=O)n(C)c(=O)n2C)n1Cc1ccc(Cl)cc1	-18%	-18%	?	1%	-4%
O=C(COc1ccc(S(=O)(=O)N2CCc3ccccc32)cc1Cl)NCc1ccccn1	-25%	11%	14µM*	-9%	-2%
FC(F)Oc1ccc(NC(=S)NCCc2ccccn2)cc1	-4%	4.5µM*	-12%	-5%	5µM*
O=C(NCCc1ccccc1)C1c2ccccc2C(=O)N1Cc1cccs1 (configuration not stated)	-9%	31%	13µM*	-3%	10%
Clc1ccc(OCc2nn3c(C4CCCCC4)nnc3s2)cc1	20µM*	12%	18µM*	21µM*	-2%
CCC=O	.	-11%	?	.	-17%
SMILES	Sfp inh	RORg inh	ALDH1A1 inh	PLK1 PBD block	VP16 counter
Cc1noc(C)c1COC(=O)C(c1ccccc1)c1ccccc1	-16%	-25%	11µM*	-2%	-26%
CCOc1ccc(-c2nnc(SCC(=O)Nc3ccc4c(c3)c3ccccc3n4CC)n2N)cc1	?	?	?	-3%	22µM*
O=C(c1ccc([N+](=O)[O-])cc1)N1CCN(C2=NS(=O)(=O)c3ccccc32)CC1	11%	-22%	.	2%	-3%
CC1Cc2c(COc3ccccc3)nc3c(c2CO1)CN(CCOc1ccccc1)CC3 (configuration not stated)	26%	-12%[10 µM]	11%[13.5 µM]	.	-4%[10 µM]
COc1ccc(S(=O)(=O)NCCSC(C)(C)C)c(Cl)c1Cl	-2%	4%	2.4µM*	0%	-4%
Cc1ccc(C(=O)/C=C/Nc2ccccc2C(N)=O)cc1	12%	0.5µM*	?	0%	2.8µM*
CS(=O)(=O)N1CCC2(CCCN(Cc3cc(C(F)(F)F)cc(C(F)(F)F)c3)C2)CC1	10%	37%	-12%	.	-6%
O=c1c2ccccc2sn1-c1cc(S(=O)(=O)N2CCOCC2)ccc1N1CCOCC1	0.71µM*	?	0.056µM*	0.84µM*	?
Cc1cnc(CNc2ccnc(-c3ccccc3CN(C)C)n2)cn1	-21%	-12%	?	.	6%
NNC(=O)c1[nH]c2ccc(Br)cc2c1-c1ccccc1	-11%	-40%	0.16µM*	-5%	-15%
Nc1ncnc2c1ncn2[C@@H]1O[C@H](CNC(=O)[C@@H](N)Cc2ccc(C(=O)c3ccccc3)cc2)[C@@H](O)[C@H]1O	.	.	.	-1%	.
Cc1ccc2sc(C)[n+](CCO)c2c1	45µM*	3%	-1%	30µM*	5%
COCCn1c(SCc2cnc(-c3ccccc3)s2)nnc1-c1ccncc1	-21%	36%	-11%	27µM*	1%
CCn1nnnc1SCC(=O)N1CCCCC1	.	.	.	-12%	.
CCOc1ccc(N2C(=O)CS/C2=C(\C(Cl)=C(Cl)Cl)[N+](=O)[O-])cc1	2%	-4%	22µM*	-14%	5%
Cc1ccc(C(=O)NC(=S)Nc2c(C)ccc3nsnc23)cc1	35µM*	10µM*	?	-18%	?
CC(=O)OCOC(c1ccc2ccccc2c1)P(=O)(OCOC(C)=O)OCOC(C)=O (configuration not stated)	13%	.	2%	.	.
O=C(CSc1n[nH]c(-c2ccco2)n1)Nc1sc2c(c1C(=O)Nc1ccccc1)CCCC2	35µM*	?	-3%	-10%	7%
